Compound activity (PubChem)
Rce1 inhib: blocks yeast Ras-converting enzyme; 290,000 compounds, 0.27% hits; calls only; yeast membranes, quenched prenylated peptide cleavage fluorescence; Q03530;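 active = fall in fluorescence gain of 50% or more versus controls, with final raw signal at or below 3038400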;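 note: plate controls were neutral control wells for no effect and wells lacking membranes for full effect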
ANO1 block: inhibitors of mouse TMEM16A calcium-activated chloride channel; Q8BHY3; 310,000 compounds, 1.2% hits; HEK293 TMEM16A/YFP iodide influx fluorescence, ionomycin; normalized B-score (activity score, 25-100; higher = stronger inhibition) at 10 µM;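 active = ratio plate-corrected score three or more library SD toward inhibition, starting fluorescence score within five deviations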;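 note: score derived from kinetic fluorescence span divided by baseline fluorescence per well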
ANO1 activ: activators or potentiators of mouse TMEM16A chloride channel. HEK293 TMEM16A/YFP-H148Q/I152L, iodide quench fluorescence; stronger effect = lower value. B-score at 10 µM. 340,000 compounds, 0.3% hits. AID 623877;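 active = fluorescence-ratio B-score plate-corrected deviation score at least 3 library SD below zero, with starting fluorescence score within 5 deviations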;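 note: channel opened by trigger with iodide after compound preincubation; score built on the fluorescence ratio of max minus min over baseline; more negative score means more quench and so TMEM16A activation or potentiation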
CHT PAM: allosterically activates the human high affinity choline transporter; 310,000 compounds, 0.49% hits; B-score at 10 µM; Q9GZV3; CHT-expressing cells, membrane potential dye, choline EC20; stronger effect = higher value; LV-AA mutant CHT in HEK293 cells; AID 488977;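 active = initial fluorescence not abnormally high and integrated response B-score, plate-corrected, over 3 SD above library mean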
CHT block: human CHT choline transport inhibition; CHT-expressing cells, membrane potential dye, choline response; stronger effect = lower value; Q9GZV3; B-score at 10 µM; 310,000 compounds, 0.86% hits;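 active = B-score over 3 SD under the library average, and starting fluorescence ratio not unusually high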;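 note: choline stimulus applied at its EC90 after an EC20 pre-addition; B-score computed on integrated fluorescence ratio after choline addition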
Kir21 block: blocks the mouse Kir2.1 inward-rectifier potassium channel. B-score at 10 µM. P35561. HEK293-Kir2.1, FluxOR thallium flux fluorescence; stronger effect = lower value. 310,000 compounds, 0.85% hits. AID 1672;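 active = fluorescence ratio B-score at or below minus 3 SD of library scores, with starting-brightness B-score within 2 SD, cut at about -4.2 in these data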;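 note: channel flux triggered by added potassium and thallium sulfate stimulus; B-score of peak minus minimum fluorescence over baseline after thallium stimulus; more negative B-score means stronger Kir2.1 block with less thallium influx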
Target sequence (P35561 whole entry, looked up): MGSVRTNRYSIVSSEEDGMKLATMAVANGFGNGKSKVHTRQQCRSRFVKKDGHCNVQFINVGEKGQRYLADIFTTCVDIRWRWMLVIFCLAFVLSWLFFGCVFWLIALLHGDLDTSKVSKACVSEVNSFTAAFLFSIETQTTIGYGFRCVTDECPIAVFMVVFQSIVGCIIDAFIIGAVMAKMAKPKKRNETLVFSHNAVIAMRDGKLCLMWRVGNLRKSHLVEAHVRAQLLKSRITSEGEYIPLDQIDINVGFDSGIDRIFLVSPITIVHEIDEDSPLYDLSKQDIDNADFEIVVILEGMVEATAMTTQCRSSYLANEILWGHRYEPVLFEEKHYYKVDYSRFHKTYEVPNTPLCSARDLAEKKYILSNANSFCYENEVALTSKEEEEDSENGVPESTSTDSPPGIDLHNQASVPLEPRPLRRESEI
CHT block conf: human CHT inhibition, confirmatory screen. shares compounds with CHT block. CHT-expressing cells, choline membrane potential dye; LV-to-AA substituted CHT, HEK293 cells. CHT activity remaining % of control (stronger effect = lower value), % at 10 µM. 2,400 compounds, 70% hits. AID 493221;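 active = choline transporter activity left, mean of duplicates at 10 µM, below buffer-only control mean minus 3 SD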;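 note: depolarization triggered by choline at its EC90 following an EC20 pre-addition; 0% = hemicholinium-3 full block and 100% = buffer-only control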
HEK293 MPD ctr: CHT inhibitor counter-screen hit in parental HEK293 cells; shares compounds with CHT block; membrane potential dye, choline response; active = decrease or increase beyond buffer ±3SD; membrane potential ratio readout (active if shifted either direction beyond buffer ±3SD; no single direction) at 10 µM; 2,400 compounds, 4% hits; AID 493222;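 note: parental cells lack the transporter so any hit is non-specific; ratio is peak minus trough fluorescence over baseline after EC90 choline challenge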
The depositor's hits bear a star. In the library only some 3.2% were active in any assay of this set; here they are far more common.

What do the screens show for `COc1ccc(Br)cc1CNc1ccc(N2CCOCC2)cc1`?
Rce1 inhib: inactive; ANO1 block: inactive; ANO1 activ: inactive; CHT PAM: inactive; CHT block: inactive; Kir21 block: 0.48

What do the screens show for `COc1ccc(N2C(=O)C(CC(=O)Nc3ccccc3)N(CCc3ccc(OC)c(OC)c3)C2=O)cc1` (configuration not stated)?
ANO1 block: inactive; ANO1 activ: inactive; CHT PAM: inactive; CHT block: -8.74*; Kir21 block: 1.38; CHT block conf: inactive; HEK293 MPD ctr: inactive

Results for Cc1nnc(SCC(=O)c2ccccc2)n1Cc1ccccc1 ?
Rce1 inhib: inactive; ANO1 block: inactive; ANO1 activ: inactive; CHT PAM: inactive; CHT block: -5.29*; Kir21 block: -0.91; CHT block conf: 47.1%*; HEK293 MPD ctr: -8.62*

Results for COc1ccccc1OCCCC(=O)Nc1ccc([N+](=O)[O-])cc1Br ?
ANO1 block: inactive; ANO1 activ: inactive; CHT PAM: inactive; CHT block: inactive; Kir21 block: 0.14

What do the screens show for `CN(C)S(=O)(=O)c1ccc(-c2ccccc2)cc1`?
Rce1 inhib: inactive; ANO1 block: inactive; ANO1 activ: inactive; CHT PAM: inactive; CHT block: inactive; Kir21 block: 1.41

Results for CCOC(=O)C1=C(COC(=O)c2ccc(OC(C)C)cc2)NC(=O)NC1C (configuration not stated) ?
Rce1 inhib: inactive; ANO1 block: inactive; ANO1 activ: inactive; CHT PAM: inactive; CHT block: -9.69*; Kir21 block: 0.01; CHT block conf: 2.8%*; HEK293 MPD ctr: inactive

How did CC1CCC(NC(=O)c2cccc(S(=O)(=O)N3CCN(c4ccc(F)cc4)CC3)c2)CC1 (configuration not stated) do in these assays?
Rce1 inhib: inactive; ANO1 block: inactive; ANO1 activ: inactive; CHT PAM: inactive; CHT block: -5.56*; Kir21 block: 0.76; CHT block conf: inactive; HEK293 MPD ctr: inactive

How did C1CCc2c(nc3nnnn3c2NCC2CC2)C1 do in these assays?
Rce1 inhib: inactive; ANO1 block: inactive; ANO1 activ: inactive; CHT PAM: inactive; CHT block: inactive; Kir21 block: -0.29

Results for CC(=O)Oc1cc2c3c(c1)/C(=C1/SC(=S)NC1=O)C(=O)N3C(C)(C)C=C2C ?
Rce1 inhib: inactive; ANO1 block: 100*; ANO1 activ: inactive; CHT PAM: inactive; CHT block: -6.77*; Kir21 block: 3.37; CHT block conf: 36.8%*; HEK293 MPD ctr: inactive

What do the screens show for `CCCC(NC(=O)Cc1c(C)c2c(cc(C)c3c(C)coc32)oc1=O)C(=O)O` (configuration not stated)?
Rce1 inhib: inactive; ANO1 block: inactive; ANO1 activ: inactive; CHT PAM: inactive; CHT block: inactive; Kir21 block: 0.95

Results for COc1cc(OC)cc(-c2c(-c3cccs3)c3cc(-c4ccc5[nH]ccc5c4)ccc3n2C)c1 ?
ANO1 activ: inactive

What do the screens show for `CSCCNC(=O)c1ccc(OC2CCN(CCc3ccccc3)CC2)cc1`?
Rce1 inhib: inactive; ANO1 block: inactive; ANO1 activ: inactive; CHT PAM: inactive; CHT block: -5.23*; Kir21 block: -0.65; CHT block conf: 46.4%*; HEK293 MPD ctr: 4.78*

What do the screens show for `Oc1c(Cl)cc(Cl)cc1C=Nc1ccc2c(c1)OCCO2`?
Rce1 inhib: inactive; ANO1 block: inactive; ANO1 activ: inactive; CHT PAM: inactive; CHT block: -5.14*; Kir21 block: 3.18; CHT block conf: 62.5%*; HEK293 MPD ctr: inactive

What do the screens show for `CCOC(=O)c1c(NC(=O)CCN2C(=O)c3cccc([N+](=O)[O-])c3C2=O)sc(C(=O)OC(C)C)c1C`?
Rce1 inhib: inactive; ANO1 block: inactive; ANO1 activ: inactive; CHT PAM: inactive; CHT block: -7.49*; Kir21 block: -1.92; CHT block conf: 70.5%*; HEK293 MPD ctr: inactive
